Results filed as inconclusive are left out. Calls of active or inactive are those of the source.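 Rule for the calls, unless noted: active = percent response above 42, roughly 3 SD of non-fluorescent test compounds; inactive = the rest.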
Tests used:
[1] = rapamycin-like changes in RPL19A-GFP expression – cell-based, S. cerevisiae, multiplex flow cytometry, primary screen (AID 1862; in the data active = percent of DMSO control GFP below about 86%;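 note: lower values mimic rapamycin by blocking the RPL19A rise seen in DMSO cells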); conditions: S. cerevisiae RPL19A-GFP strain, flow cytometry fluorescence, 3 h; at 10 µM; stronger effect = lower value
[2] = TOR pathway GLN3 branch reporter MEP2-GFP changes – S. cerevisiae, multiplex flow cytometry, primary screen (AID 1867;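 active = GFP response, as percent of the DMSO control, above the screen-wide mean plus 3 SD, about 139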;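 note: median GFP channel fluorescence of barcode-gated MEP2-GFP cells measured by flow cytometry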); conditions: S. cerevisiae MEP2-GFP strain, 3 h, at 10 µM, stronger effect = higher value, 100% means same as DMSO wells
[3] = TOR pathway RTG branch CIT2 reporter changes – S. cerevisiae, GFP fusion, multiplex flow cytometry, primary screen (AID 1870;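 active = percent response above a set limit, the screen-wide mean plus 3 SD, cut at about 130% in these data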;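 note: barcoded CIT2-GFP strain pooled with four other GFP strains with rapamycin as positive control; median GFP fluorescence per well over plate mean of DMSO wells so 100% = DMSO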); conditions: S. cerevisiae CIT2-GFP expression, 3 h, at 10 µM, stronger effect = higher value
[4] = TOR pathway LAP4-GFP level changes – S. cerevisiae, multiplex flow cytometry, primary screen (AID 1873;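 active = GFP signal, as percent of the solvent control, above the screen mean plus 3 SD, about 149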); conditions: S. cerevisiae LAP4-GFP expression, 3 h, at 10 µM, stronger effect = higher value
[5] = yeast AGP1-GFP level changes, GLN3 branch – cell-based, multiplex flow cytometry, S. cerevisiae, primary screen (AID 1887;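 active = GFP signal above the screen-wide mean plus 3 SD, that is over about 124.5% of the solvent control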;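 note: AGP1-GFP fusion strain of S. cerevisiae within a five-strain barcoded multiplex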); conditions: 3 h, at 10 µM, stronger effect = higher value
[6] = reduced mouse 2C T cell binding to pMHC/ICAM-1 vesicles – MLPCN validation set, flow cytometry, LFA-1/ICAM-1 modulator project, pilot screen (AID 2523;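 active = response below a set limit, under 55% cells CD8-positive and vesicle-bound, and CD8 cells' 90th-percentile brightness under 279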;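 for vesicle binding response: mean PE anti-B7-1 fluorescence of CD8+ cells relative to row control; 100% = QL9-loaded vesicles with DMSO vehicle in the same plate row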); conditions: 2C mouse CD8+ T cells, at 7 µM, stronger effect = lower value; double positive events: measured here: CD8+/vesicle+ event percentage
[7] = biological target: Integrin beta-1 (Homo sapiens) + Integrin alpha-4 (Homo sapiens) (UniProt P13612+P05556); experiment: alpha4beta1 integrin LIBS antibody binding reduction – U937 cells, HUTS-21 mAb, flow cytometry, validation set, VLA-4 allosteric modulator project, pilot screen (AID 2674;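 active = inhibition above 50%, about 3 SD of the validation set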;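 note: antibody binding induced by the VLA-4 ligand LDV present at three times its Kd; 0% = LDV ligand with antibody and no compound and 100% = antibody without LDV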); conditions: HUTS-21 LIBS mAb binding, at 6.7 µM, stronger effect = higher value, binding induced by LDV ligand
Sequence of Integrin beta-1 (Homo sapiens) + Integrin alpha-4 (Homo sapiens) (P05556 whole entry, looked up): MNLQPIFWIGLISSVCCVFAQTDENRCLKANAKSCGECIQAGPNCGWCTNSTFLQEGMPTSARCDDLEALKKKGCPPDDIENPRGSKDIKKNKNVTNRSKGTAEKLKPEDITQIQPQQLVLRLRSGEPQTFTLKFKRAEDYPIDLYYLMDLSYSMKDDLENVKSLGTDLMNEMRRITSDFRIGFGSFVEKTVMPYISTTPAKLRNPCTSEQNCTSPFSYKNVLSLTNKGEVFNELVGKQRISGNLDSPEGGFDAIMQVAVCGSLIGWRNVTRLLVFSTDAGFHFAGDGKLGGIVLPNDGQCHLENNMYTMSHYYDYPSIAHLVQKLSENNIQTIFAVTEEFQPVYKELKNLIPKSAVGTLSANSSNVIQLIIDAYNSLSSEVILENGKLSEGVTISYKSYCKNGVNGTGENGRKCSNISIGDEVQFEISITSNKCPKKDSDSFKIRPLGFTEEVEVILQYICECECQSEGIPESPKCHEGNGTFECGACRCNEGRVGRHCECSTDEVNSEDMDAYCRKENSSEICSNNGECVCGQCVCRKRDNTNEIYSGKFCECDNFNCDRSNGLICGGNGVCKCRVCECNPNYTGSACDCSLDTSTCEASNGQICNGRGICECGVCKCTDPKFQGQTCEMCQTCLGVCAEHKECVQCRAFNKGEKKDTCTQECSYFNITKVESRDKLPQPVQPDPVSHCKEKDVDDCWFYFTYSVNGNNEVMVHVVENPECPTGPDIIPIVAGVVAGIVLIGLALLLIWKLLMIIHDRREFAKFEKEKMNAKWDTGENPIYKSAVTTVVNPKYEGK
Sequence of Integrin beta-1 (Homo sapiens) + Integrin alpha-4 (Homo sapiens) (P13612 whole entry, looked up): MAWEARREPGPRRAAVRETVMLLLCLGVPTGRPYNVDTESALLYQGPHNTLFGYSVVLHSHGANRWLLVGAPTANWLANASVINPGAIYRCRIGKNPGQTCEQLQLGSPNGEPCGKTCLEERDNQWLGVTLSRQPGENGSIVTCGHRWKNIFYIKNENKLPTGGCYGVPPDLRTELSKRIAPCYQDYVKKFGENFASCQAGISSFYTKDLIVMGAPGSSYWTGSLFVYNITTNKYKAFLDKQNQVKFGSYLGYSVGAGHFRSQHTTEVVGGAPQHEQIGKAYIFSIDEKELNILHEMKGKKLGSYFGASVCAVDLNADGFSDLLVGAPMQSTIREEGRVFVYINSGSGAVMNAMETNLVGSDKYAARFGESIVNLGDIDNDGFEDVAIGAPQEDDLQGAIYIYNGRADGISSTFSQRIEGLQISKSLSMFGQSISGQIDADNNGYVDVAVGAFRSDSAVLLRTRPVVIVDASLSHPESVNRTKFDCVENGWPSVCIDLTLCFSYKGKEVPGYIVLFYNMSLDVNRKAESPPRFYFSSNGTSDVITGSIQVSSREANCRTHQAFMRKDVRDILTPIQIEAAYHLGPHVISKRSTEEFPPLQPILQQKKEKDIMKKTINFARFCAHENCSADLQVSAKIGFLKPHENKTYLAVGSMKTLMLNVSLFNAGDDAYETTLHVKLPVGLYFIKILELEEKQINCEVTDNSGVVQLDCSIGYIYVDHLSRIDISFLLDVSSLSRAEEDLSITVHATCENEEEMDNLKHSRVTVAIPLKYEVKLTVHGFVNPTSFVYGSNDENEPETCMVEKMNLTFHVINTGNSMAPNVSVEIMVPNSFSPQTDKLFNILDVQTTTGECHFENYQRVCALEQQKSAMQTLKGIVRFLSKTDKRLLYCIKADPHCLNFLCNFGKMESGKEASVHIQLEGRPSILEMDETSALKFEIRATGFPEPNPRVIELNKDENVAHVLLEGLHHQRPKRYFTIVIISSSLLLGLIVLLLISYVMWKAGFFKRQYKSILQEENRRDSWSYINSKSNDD

[8] = calorie-restriction mimetic ROS inhibitors, yeast – validation compound set, pilot screen (AID 2706;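 active = superoxide response below 65% of plate, a cut near 3 SD across the whole screen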;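 note: yeast exposed to compound for one week at 30 degrees C before staining; 100% = mean of all compound wells on the same plate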); conditions: S. cerevisiae aging, superoxide DHE fluorescence; at 10 µM; stronger effect = lower value
[9] = biological target: Beta-adrenergic receptor kinase 1 (Homo sapiens) (UniProt P25098); experiment: GRK2 binders displacing RNA aptamer, biochemical, validation, human GRK2, bead flow cytometry (AID 488806;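 active = aptamer binding inhibition above 30%, about 3 SD of noise from non-fluorescent compounds; inactive = inhibition at or below 30%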); conditions: bead-bound GRK2, FAM-aptamer displacement, at 10 µM, stronger effect = higher value
Sequence of Beta-adrenergic receptor kinase 1 (Homo sapiens) (P25098 whole entry, looked up): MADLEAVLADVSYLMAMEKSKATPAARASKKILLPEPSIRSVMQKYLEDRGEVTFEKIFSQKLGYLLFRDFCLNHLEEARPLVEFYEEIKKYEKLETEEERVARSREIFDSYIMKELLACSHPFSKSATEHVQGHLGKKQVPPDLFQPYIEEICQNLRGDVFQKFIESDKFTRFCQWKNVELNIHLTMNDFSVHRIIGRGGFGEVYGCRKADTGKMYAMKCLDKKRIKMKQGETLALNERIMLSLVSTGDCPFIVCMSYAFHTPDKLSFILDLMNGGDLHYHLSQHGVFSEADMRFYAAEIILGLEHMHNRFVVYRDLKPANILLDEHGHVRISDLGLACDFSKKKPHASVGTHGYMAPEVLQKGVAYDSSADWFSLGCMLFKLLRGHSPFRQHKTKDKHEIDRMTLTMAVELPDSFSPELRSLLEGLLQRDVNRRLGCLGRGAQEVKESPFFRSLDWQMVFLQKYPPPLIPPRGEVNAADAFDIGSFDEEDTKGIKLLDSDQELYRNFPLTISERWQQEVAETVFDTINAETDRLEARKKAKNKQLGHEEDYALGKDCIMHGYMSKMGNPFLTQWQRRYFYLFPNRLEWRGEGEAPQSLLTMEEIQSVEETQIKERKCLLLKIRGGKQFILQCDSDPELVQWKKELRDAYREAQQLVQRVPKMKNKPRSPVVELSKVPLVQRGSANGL

[10] = biological target: Beta-2 adrenergic receptor (Homo sapiens) (UniProt P07550); experiment: agonist-induced loss of surface beta2AR – cell-based, FAP fluorogen, flow cytometry, validation set, pilot screen (AID 504459); conditions: Am2.2-beta2AR cells, at 10 µM, stronger effect = higher value;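 note: agonist-driven loss of surface beta2AR via internalization measured by FAP dye flow cytometry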
Sequence of Beta-2 adrenergic receptor (Homo sapiens) (P07550 whole entry, looked up): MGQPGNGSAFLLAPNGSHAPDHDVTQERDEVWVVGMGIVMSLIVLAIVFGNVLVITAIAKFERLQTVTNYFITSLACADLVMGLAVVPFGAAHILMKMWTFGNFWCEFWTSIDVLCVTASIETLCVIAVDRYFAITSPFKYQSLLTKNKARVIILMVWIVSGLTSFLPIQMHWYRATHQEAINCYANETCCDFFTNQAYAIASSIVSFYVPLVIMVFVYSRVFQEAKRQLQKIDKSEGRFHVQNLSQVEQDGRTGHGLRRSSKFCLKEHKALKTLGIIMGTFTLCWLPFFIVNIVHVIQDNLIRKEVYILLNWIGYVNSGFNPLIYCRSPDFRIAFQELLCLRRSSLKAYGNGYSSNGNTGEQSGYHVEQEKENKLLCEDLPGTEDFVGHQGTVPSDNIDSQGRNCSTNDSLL

[11] = biological target: AP-2 complex subunit beta (Homo sapiens) (UniProt P63010); experiment: beta-arrestin/AP2 interaction blockers – biochemical, validation set, GST-AP2 beads, flow cytometry, pilot screen (AID 504541;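 active = inhibition above 54%, about 3 SD of non-fluorescent compounds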;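 note: AP2 carries R879A mutation and is captured from E. coli lysate; bead-bound FITC arrestin peptide fluorescence measuring arrestin peptide binding to AP2; 0% = DMSO wells and 100% = excess unlabeled arrestin peptide control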); conditions: FITC arrestin peptide, at 10 µM, stronger effect = higher value, AP2 beta2 appendage fragment, R879A mutant
Sequence of AP-2 complex subunit beta (Homo sapiens) (P63010 whole entry, looked up, the tested form may be a part, one chain of several): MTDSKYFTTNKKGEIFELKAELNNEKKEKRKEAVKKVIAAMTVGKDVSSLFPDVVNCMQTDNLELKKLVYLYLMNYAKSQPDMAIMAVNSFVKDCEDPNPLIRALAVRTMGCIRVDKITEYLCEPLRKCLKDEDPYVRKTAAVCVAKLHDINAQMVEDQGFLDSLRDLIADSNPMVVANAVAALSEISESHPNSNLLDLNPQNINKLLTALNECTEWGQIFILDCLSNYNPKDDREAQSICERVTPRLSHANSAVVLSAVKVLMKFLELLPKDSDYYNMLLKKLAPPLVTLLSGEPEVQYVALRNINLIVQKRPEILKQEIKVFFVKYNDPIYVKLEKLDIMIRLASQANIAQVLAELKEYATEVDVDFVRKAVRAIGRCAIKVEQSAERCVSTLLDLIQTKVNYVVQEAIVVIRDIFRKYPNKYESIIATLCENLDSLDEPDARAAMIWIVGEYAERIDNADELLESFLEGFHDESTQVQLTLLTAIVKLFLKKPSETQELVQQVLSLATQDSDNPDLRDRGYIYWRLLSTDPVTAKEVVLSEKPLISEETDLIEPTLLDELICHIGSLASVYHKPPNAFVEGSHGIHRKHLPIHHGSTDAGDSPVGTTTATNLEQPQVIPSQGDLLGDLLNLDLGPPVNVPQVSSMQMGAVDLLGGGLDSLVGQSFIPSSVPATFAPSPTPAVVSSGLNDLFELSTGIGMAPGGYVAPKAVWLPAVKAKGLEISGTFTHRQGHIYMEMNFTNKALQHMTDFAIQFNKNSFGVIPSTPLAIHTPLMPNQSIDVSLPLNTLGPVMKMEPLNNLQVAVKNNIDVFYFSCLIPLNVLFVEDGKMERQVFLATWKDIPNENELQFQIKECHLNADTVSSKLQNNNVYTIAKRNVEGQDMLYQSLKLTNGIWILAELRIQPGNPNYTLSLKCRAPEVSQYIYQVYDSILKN

[12] = cytosolic pH regulators acting via V-ATPase – S. cerevisiae, pHLuorin, HTS validation (AID 504600; in the data active = response above about 15%;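 note: plate controls were DMSO for no effect and reference compound for full effect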); conditions: V-ATPase proton transport, at 10 µM, stronger effect = higher value
[13] = system: anti-desmoglein-3 scFv antibody binding to human DSG3; experiment: blockers of pathogenic pemphigus antibody–desmoglein-3 binding – biochemical, validation compound set, bead-based, flow cytometry, pilot screen (AID 588368;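 active = binding below the plate cutoff, the plate median minus 3 SD, with a reading above zero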;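 note: signal is the median channel fluorescence of bead-bound GFP antibody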); conditions: Protein G beads, DSG3-Fc, scFv-GFP binding, at 10 µM, stronger effect = lower value
[14] = Nile Red efflux blockade in pump-expressing yeast – validation compound set, multiplex, phenotypic, pilot screen (AID 588506;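 active = efflux inhibition above 0.42, the validation set average plus 4 SD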;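 note: Nile Red retained in cells so higher fluorescence means more efflux inhibition; 0 = negative control wells and 1 = enniatin B 25 µM full block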); conditions: S. cerevisiae pump-expressing triplex, Nile Red efflux flow cytometry; at 10 µM; stronger effect = higher value; the pumps come from Candida albicans
[15] = biological target: ATP-binding cassette sub-family B member 6 (Homo sapiens) (UniProt Q9NP58); experiment: blockers of ABCB6-driven porphyrin uptake – K562-ABCB6 cells, flow cytometry, validation set, pilot screen (AID 588550;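 active = inhibition above the screen-wide mean plus 3 SD, about 51%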;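 note: 0% = DMSO wells and 100% = benzethonium chloride 70 µM positive control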); conditions: K562-ABCB6 porphyrin accumulation, 1 h, at 10 µM, stronger effect = higher value
Sequence of ATP-binding cassette sub-family B member 6 (Homo sapiens) (Q9NP58 whole entry, looked up): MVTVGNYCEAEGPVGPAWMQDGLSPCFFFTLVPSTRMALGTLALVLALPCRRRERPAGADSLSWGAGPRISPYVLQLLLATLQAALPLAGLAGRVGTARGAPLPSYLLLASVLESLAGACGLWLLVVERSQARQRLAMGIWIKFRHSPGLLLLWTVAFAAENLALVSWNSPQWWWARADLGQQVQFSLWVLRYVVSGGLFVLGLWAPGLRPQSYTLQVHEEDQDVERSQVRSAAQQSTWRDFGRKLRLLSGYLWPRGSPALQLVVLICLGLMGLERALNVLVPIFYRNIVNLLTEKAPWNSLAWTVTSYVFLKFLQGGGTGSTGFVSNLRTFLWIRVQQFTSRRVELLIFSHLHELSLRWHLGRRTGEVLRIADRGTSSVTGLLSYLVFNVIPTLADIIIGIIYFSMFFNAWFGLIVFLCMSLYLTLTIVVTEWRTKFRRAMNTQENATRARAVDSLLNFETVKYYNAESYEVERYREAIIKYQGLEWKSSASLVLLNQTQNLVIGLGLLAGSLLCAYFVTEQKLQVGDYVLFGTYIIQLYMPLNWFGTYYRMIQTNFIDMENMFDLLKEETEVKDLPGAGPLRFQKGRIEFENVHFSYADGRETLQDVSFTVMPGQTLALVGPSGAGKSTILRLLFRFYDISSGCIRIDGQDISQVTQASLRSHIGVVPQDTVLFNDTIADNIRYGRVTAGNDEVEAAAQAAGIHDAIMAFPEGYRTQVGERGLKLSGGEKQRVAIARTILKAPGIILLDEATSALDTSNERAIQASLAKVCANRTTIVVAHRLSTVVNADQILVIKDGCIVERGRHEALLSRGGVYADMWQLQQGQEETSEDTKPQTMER

[16] = AML differentiation inducers, ER-HoxA9 marrow cells – cell-based, GFP/MAC1 double positive, flow cytometry, validation set, primary screen (AID 588685;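 active = differentiation response of at least 50%, scaled between solvent and reference control, from cells with both markers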;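 note: compound exposure lasts four days before antibody staining and flow analysis; 0% = DMSO wells and 100% = 5 µM fulvestrant positive control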); conditions: stronger effect = higher value, normalized: vehicle 0, fulvestrant 100

CCOC(=O)C1(Cc2cccc(Cl)c2)CCCN(C2CCN(C(C)=O)CC2)C1 (stereo not given)
inactive: percent of DMSO control GFP [1] 101% | GFP response vs DMSO [2] 101% | percent response of DMSO control [3] 102% | GFP response vs DMSO [4] 101% | GFP response, % of DMSO [5] 100% | vesicle binding response [6] 42.6% | inhibition [7] -7.72% | superoxide response (% of plate) [8] 106% | aptamer binding inhibition [9] -3% | response [10] -8.31% | inhibition [11] 34.6% | response [12] -5.5% | binding (% of control) [13] 177% | efflux inhibition (fraction of control) [14] -0.1 | inhibition [15] 13% | differentiation response [16] -0.73%
60.5%: double positive events [6]

CC(=O)c1c[nH]c2ccc(C)cc2c1=O
inactive: percent of DMSO control GFP [1] 97.4% | GFP response vs DMSO [2] 99.6% | percent response of DMSO control [3] 97.7% | GFP response vs DMSO [4] 114% | GFP response, % of DMSO [5] 94.9% | vesicle binding response [6] 228% | inhibition [7] -85.1% | superoxide response (% of plate) [8] 104% | aptamer binding inhibition [9] 0% | response [10] -3.59% | inhibition [11] 34.1% | response [12] -1.39% | binding (% of control) [13] 101% | efflux inhibition (fraction of control) [14] -0.31 | inhibition [15] 1% | differentiation response [16] -18.4%
60.8%: double positive events [6]

CC(C)C(=O)Nc1ccc2c3c(cccc13)CC2
62.6%: double positive events [6]
inactive: percent of DMSO control GFP [1] 95% | GFP response vs DMSO [2] 98.5% | percent response of DMSO control [3] 92% | GFP response vs DMSO [4] 124% | GFP response, % of DMSO [5] 102% | vesicle binding response [6] 191% | inhibition [7] 10.5% | superoxide response (% of plate) [8] 99.4% | aptamer binding inhibition [9] 5% | response [10] 21.1% | inhibition [11] 18.6% | response [12] -2.45% | binding (% of control) [13] 94.9% | efflux inhibition (fraction of control) [14] -0.24 | inhibition [15] 8% | differentiation response [16] 5.6%

Cc1c(NC(=O)c2cccs2)cccc1[N+](=O)[O-]
67.8%: double positive events [6]
inactive: percent of DMSO control GFP [1] 102% | GFP response vs DMSO [2] 103% | percent response of DMSO control [3] 102% | GFP response vs DMSO [4] 107% | GFP response, % of DMSO [5] 99.1% | vesicle binding response [6] 342% | inhibition [7] 2.93% | superoxide response (% of plate) [8] 95.5% | aptamer binding inhibition [9] -4% | response [10] 3.73% | inhibition [11] -17.9% | response [12] -1.2% | binding (% of control) [13] 104% | efflux inhibition (fraction of control) [14] -0.01 | inhibition [15] 1% | differentiation response [16] 18.8%

COc1ccccc1/C=C/CN1CCN(Cc2ccc(F)cc2)C(CCO)C1 (stereo not given)
inactive: percent of DMSO control GFP [1] 101% | GFP response vs DMSO [2] 98.8% | percent response of DMSO control [3] 98.2% | GFP response vs DMSO [4] 91.6% | GFP response, % of DMSO [5] 98.5% | vesicle binding response [6] 171% | inhibition [7] -3.18% | superoxide response (% of plate) [8] 92.6% | aptamer binding inhibition [9] 1% | response [10] 9.17% | inhibition [11] -20.3% | response [12] 0.79% | binding (% of control) [13] 107% | efflux inhibition (fraction of control) [14] -0.38 | inhibition [15] 8% | differentiation response [16] -3.4%
63.2%: double positive events [6]

Nc1cnn(C2OC(CO)C(O)C2O)c(=O)n1 (stereo not given)
63.4%: double positive events [6]
inactive: percent of DMSO control GFP [1] 102% | GFP response vs DMSO [2] 108% | percent response of DMSO control [3] 100% | GFP response vs DMSO [4] 102% | GFP response, % of DMSO [5] 99.4% | vesicle binding response [6] 463% | inhibition [7] -13.9% | superoxide response (% of plate) [8] 99.1% | aptamer binding inhibition [9] 3% | response [10] -1.33% | inhibition [11] 1.7% | response [12] 0.15% | binding (% of control) [13] 97.7% | efflux inhibition (fraction of control) [14] 0.11 | inhibition [15] 0% | differentiation response [16] -8.55%

O=C(O)CCCCCCNC(=O)c1cncc(O)c1
inactive: percent of DMSO control GFP [1] 104% | GFP response vs DMSO [2] 107% | percent response of DMSO control [3] 105% | GFP response vs DMSO [4] 113% | GFP response, % of DMSO [5] 115% | vesicle binding response [6] 153% | inhibition [7] 13.4% | superoxide response (% of plate) [8] 112% | aptamer binding inhibition [9] 7% | response [10] -25.8% | inhibition [11] 12.7% | response [12] -3.09% | binding (% of control) [13] 97.3% | efflux inhibition (fraction of control) [14] 0 | inhibition [15] -5% | differentiation response [16] -4%
63.9%: double positive events [6]

CC(C)(Sc1cc(C(C)(C)C)c(O)c(C(C)(C)C)c1)Sc1cc(C(C)(C)C)c(O)c(C(C)(C)C)c1
60.1%: double positive events [6]
inactive: percent of DMSO control GFP [1] 101% | GFP response vs DMSO [2] 105% | percent response of DMSO control [3] 107% | GFP response vs DMSO [4] 101% | GFP response, % of DMSO [5] 106% | vesicle binding response [6] 170% | inhibition [7] -2.43% | superoxide response (% of plate) [8] 90.1% | aptamer binding inhibition [9] -5% | response [10] 1.22% | inhibition [11] 10.6% | response [12] -3.38% | binding (% of control) [13] 102% | efflux inhibition (fraction of control) [14] -0.03 | inhibition [15] 21% | differentiation response [16] -17.7%

N=c1c[n+](N2CCOCC2)[n-]o1
65%: double positive events [6]
inactive: percent of DMSO control GFP [1] 102% | GFP response vs DMSO [2] 106% | percent response of DMSO control [3] 112% | GFP response vs DMSO [4] 89.4% | GFP response, % of DMSO [5] 96.2% | vesicle binding response [6] 236% | inhibition [7] 13% | superoxide response (% of plate) [8] 92.1% | aptamer binding inhibition [9] 3% | response [10] -6.36% | inhibition [11] 3.46% | response [12] -0.08% | binding (% of control) [13] 95.1% | efflux inhibition (fraction of control) [14] -0.07 | inhibition [15] 9% | differentiation response [16] 7.09%

CSc1ccc(/C=N/N2CCN(Cc3ccc(C)cc3C)CC2)cc1
61.9%: double positive events [6]
inactive: percent of DMSO control GFP [1] 100% | GFP response vs DMSO [2] 99.7% | percent response of DMSO control [3] 110% | GFP response vs DMSO [4] 97% | GFP response, % of DMSO [5] 96.3% | vesicle binding response [6] 118% | inhibition [7] -5.11% | superoxide response (% of plate) [8] 97.2% | aptamer binding inhibition [9] -2% | response [10] 6.9% | inhibition [11] 7.81% | response [12] 4.06% | binding (% of control) [13] 103% | efflux inhibition (fraction of control) [14] 0.22 | inhibition [15] 25% | differentiation response [16] 11.5%
